# According to PubChem BioAssay AID540333 (Southern Research Specialized Biocontainment Screening …, 2011):
# The campaign covered roughly 10,000 compounds. About 320 (3.2%) were called active. No stated cut-off is given here; in the data, active means CPE inhibition mostly above about 9.1% (no sharp cut-off); inactive means mostly below about 7.2%. The sample as a whole holds a higher share of actives than the screen did.
# Test: Dengue virus cytopathic effect inhibitors, cell-based, CPE readout, HTS (AID 540333)
# Conditions: Dengue virus CPE inhibition in host cells, at 20 µM; stronger effect = higher value
row,SMILES,CPE inhibition
1,Cc1ccc(-c2csc3nc(SCC(=O)N(C)C)n(Cc4ccccc4)c(=O)c23)cc1,21.1% (active)
2,CCOP(=O)(OCC)C(NC(=O)Nc1ccc(Cl)cc1)c1ccccc1 (stereo not drawn),0.17% (inactive)
3,O=C(N/N=C/c1cc([N+](=O)[O-])ccc1O)NC12CC3CC(CC(C3)C1)C2,0.635% (inactive)
4,CSc1ccc(/C=C/C(=O)c2ccc(O)cc2)cc1,inactive
5,COc1ccc(C2CC(c3ccccc3)=NN2C(=O)COC(=O)C2CC2)cc1 (stereo not drawn),1.49% (inactive)
6,O=C(CCC(=O)N1CCN(S(=O)(=O)c2ccc(Cl)cc2)CC1)NCc1ccccc1,0.355% (inactive)
7,COC(=O)c1c(NC(C)=O)sc2c1CCCCC2,0.285% (inactive)
8,O=C(CSc1cccc[n+]1[O-])Nc1cc(S(=O)(=O)N2CCOCC2)ccc1Cl,inactive
9,CCCCCC(=O)Nc1nc(C)c(-c2csc(Nc3cc(Cl)ccc3C)n2)s1,inactive
10,CCOC(=O)c1cccc(S(=O)(=O)N2CCCC2)c1,0.06% (inactive)
11,COc1ccc(C2OCC3(CO2)SC(=O)NC3=O)cc1 (stereo not drawn),0.47% (inactive)
12,COc1cc(NC(=O)CN2C(=O)C(c3ccccc3)=NC23CCCCCC3)cc(OC)c1,14% (active)
13,O=[N+]([O-])c1cc2oc3c(c2c(C=NCc2ccncc2)c1O)CCCC3,1.15% (inactive)
14,CN(C)c1ccc(NS(=O)(=O)c2ccc(Cl)cc2)cc1,0.45% (inactive)
15,CCOc1ccc(C(=O)Nc2cc(-c3nc4ccccc4[nH]3)ccc2Cl)cc1[N+](=O)[O-],inactive
16,CN(C)c1ccc(C(CNS(=O)(=O)c2ccc(F)cc2)c2c[nH]c3ccccc23)cc1 (stereo not drawn),36.1% (active)
17,CSc1nc(N2CCOCC2)nc2ccc(C)cc12,11.8% (active)
18,O=C(/C=C/c1ccc(Cl)cc1Cl)N(Cc1ccc(Cl)cc1)C1CCS(=O)(=O)C1 (stereo not drawn),29.6% (active)
19,Cc1c(NC2=C(Cl)C(=O)N(c3ccccc3Cl)C2=O)c(=O)n(-c2ccccc2)n1C,inactive
20,Cc1ccc(NC(=O)c2ccc(OC(F)F)cc2)cc1S(=O)(=O)N(C)C,inactive
21,CCCCCCCNC(=O)C1(CC2CC(c3ccccc3)=NO2)CCN(C(=O)OC(C)(C)C)CC1 (stereo not drawn),14.1% (active)
22,COc1cc(CNn2cn[nH]c2=S)cc(Cl)c1OCc1ccc(F)cc1,inactive
23,O=Cc1cc([N+](=O)[O-])ccc1N1CCOCC1,0.035% (inactive)
24,Cc1ccc([N+](=O)[O-])cc1S(=O)(=O)NCCc1c(C)[nH]c2ccccc12,1.95% (inactive)
25,O=C(Nc1cccc2nsnc12)c1cccnc1Cl,inactive
26,COc1cc(C=Nc2cccc([N+](=O)[O-])c2C)ccc1OC(C)=O,4.63% (inactive)
27,CCOc1ccc(/C=C/C(=O)NCc2ccccc2)cc1,inactive
28,CC(=O)c1c(C)[nH]c(C(=O)Nc2nc(-c3ccccc3)c(C)s2)c1C,0.6% (inactive)
